Screening results from PubChem BioAssay.
Shown is part of a subset that was picked to be rich in hits.
Dicer processing – human Dicer pre-microRNA cleavage inhibition; Q9UPY3; cat-ELCCA pre-miR-21 Dicer processing, chemiluminescence; stronger effect = higher value; z-score at 25 µM; 47,000 tested, 6% active; in the data active = z-score above about 3, passing the limit was not always enough;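 also: plate controls were vehicle for no effect and no enzyme for full effect; higher signal means more uncleaved substrate so more Dicer inhibition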
* hit, by the source's call.

SMILES	Dicer processing
CC(=O)[C@@]1(O)CCC2C3CC[C@@]4(C)CC(=O)CCC4(C)C3C(=O)CC21C (stereo partly specified)	-0.11
O=C1CC(NCCc2c[nH]c3ccc(Cl)cc23)C(=O)N1c1cccc2ccccc12 (stereo unspecified)	2.11
Cc1cc(C)c2c(n1)sc1c(=O)n(-c3cccc(Cl)c3)c(=O)[nH]c12	-0.04
Cc1cc2n(n1)C(c1ccc(O)cc1O)Nc1ccccc1-2 (stereo unspecified)	1.18
Cc1cc(N/C=C(\C#N)C(=O)c2cc(C)oc2C(F)(F)F)no1	-0.22
Cc1cc(=O)n2ncnc2n1CC(=O)N/N=C/c1ccc(Cl)cc1	-0.7
Cc1ccccc1N1CC23C=CC(O2)C(C(=O)OC(C)C)C3C1=O (stereo unspecified)	-0.47
Cc1ccc2nc(S/C=C/C(=O)c3cccc(Br)c3)[nH]c2c1	3.53*
Cc1cccc(N2C(=O)C3C(c4ccccc4)OC4(C(=O)c5ccccc5C4=O)C3C2=O)c1C (stereo unspecified)	-1.46
C[C@@H]1CC2OC(=O)[C@@]3(C)CCC[C@@](C)(C23)[C@@]1(O)CCc1ccoc1 (stereo partly specified)	0.85
CCCCN1CN=C(Nc2nc(C)c3cc(OCC)ccc3n2)NC1	1.2
CCOCCOC(=O)C1=C(C)NC2=C(C(=O)CC(c3cccs3)C2)C1c1ccc2c(c1)OCO2 (stereo unspecified)	2.02
CC(C)(C)c1ccc(OCc2ccc(C(=O)O)o2)cc1	1.14
CCN1C(=O)C2(/C(=C(/O)c3ccccc3)C(=O)C(=O)N2CCN2CCOCC2)c2ccccc21 (stereo unspecified)	1.03
COc1cccc(C2C(C#N)=C3N=C(N)c4ccccc4N3C3=C2C(=O)CC(C)(C)C3)c1 (stereo unspecified)	1.87
Cn1c(Sc2cnc(=S)[nH]c2-c2ccc(Cl)cc2)nnc1C(F)(F)F	-3.47
CSc1nn(-c2ccccc2)cc1-c1noc(-c2ccc(Cl)cc2Cl)n1	-0.77
COc1ccccc1C1SCCN1S(=O)(=O)c1ccc(F)cc1 (stereo unspecified)	1.78
O=C(NCCCn1ccnc1)c1cc2n(n1)C(C(F)(F)F)CC(c1ccc(Cl)cc1)N2 (stereo unspecified)	0.68
COc1cccc(NC2=C(C#N)C(=O)NC(c3ccc([N+](=O)[O-])cc3)S2)c1 (stereo unspecified)	1.33
O=C(Nc1cc(-c2nc3cc(Cl)ccc3o2)ccc1Cl)c1ccco1	1.25
Cc1c(Cl)cccc1Nc1nc(C(C)(C)C)cs1	-1.95
Cc1ccc(S(=O)(=O)NNC(=S)Nc2ccc(Br)c(C)c2)cc1	2.64
O=C1C2C3c4ccccc4C(CO)(c4ccccc43)C2C(=O)N1c1ccccc1Cl (stereo unspecified)	0.88
O=C1C(=O)N(CCN2CCOCC2)C(c2cccnc2)/C1=C(\O)c1ccc(Br)cc1 (stereo unspecified)	0.02
SMILES	Dicer processing
Cc1cc(S(=O)(=O)Nc2cccnc2)c(C)cc1Cl	-0.28
Cc1ccc(C2c3c(oc4ccc(F)cc4c3=O)C(=O)N2CCCN2CCOCC2)cc1 (stereo unspecified)	1.11
CCOC(=O)C1=NNC2C(=O)N(c3cccc(Cl)c3)C(=O)C12 (stereo unspecified)	0.89
CCCC(=O)Oc1ccc2c(=O)c(-c3ccc(OC)c(OC)c3)c(C(F)(F)F)oc2c1	0.89
N#Cc1c(Cl)cccc1Oc1ccc(S(=O)(=O)N2CCCN(c3nc4ccc(Cl)cc4s3)CC2)cc1	1.87
CCC(C)NC(=O)Cn1cnc2c1c(=O)n(C)c(=O)n2C (stereo unspecified)	-0.27
Cc1cc(C)nc(SCCc2ccncc2)n1	3.59*
COc1ccc(C(C)=O)c(NC(C)=O)c1	-1.78
CC1=C(C(=O)Nc2cccc(C)n2)C(c2ccsc2)C2=C(CC(C)(C)CC2=O)N1 (stereo unspecified)	0.2
CC(C)(C)C(=O)NC(=O)Nc1cc(C(F)(F)F)cc(C(F)(F)F)c1	1.81
COc1cccc(C2C(C(=O)OCC3CCCO3)=C(C)NC3=C2C(=O)CC(C)(C)C3)c1OC (stereo unspecified)	5.43*
NNC(=S)Nc1cc(C(F)(F)F)ccc1Cl	1.88
O=C(NCc1ccccn1)c1cc2n(n1)C(C(F)(F)F)CC(c1ccco1)N2 (stereo unspecified)	0.16
O=C(CSc1nc2ccccc2nc1N1CCOCC1)N1CCN(c2ccc(F)cc2)CC1	3.87*
COc1cc(-n2c(SCC(=O)c3ccccc3)nc3ccccc3c2=O)c(OC)cc1Cl	-0.01
CNC(=O)c1c(NC(=O)c2ccco2)sc2c1CCC(C(C)(C)C)C2 (stereo unspecified)	0.51
CCNC(=O)C(NC(=O)OC(C)(C)C)C(C)OCc1ccccc1 (stereo unspecified)	4.72*
COC(=O)C1CC2CC(CC(C(=O)OC)C23SCCS3)C1=O (stereo unspecified)	-1.14
Cc1ccccc1OCC(O)Cn1cnc2ccccc21 (stereo unspecified)	2.05
Nc1ccc(N(c2ccccc2)c2ccc(N)cc2)cc1	-0.2
O=C(c1cccs1)N1CCN(CCN2C(=O)c3cccc4cccc(c34)C2=O)CC1	0.18
O=c1c(C(c2ccc3c(c2)OCO3)c2c(O)sc3ccccc3c2=O)c(O)sc2ccccc12	-1.58
O=C(CSc1nc2ccccc2nc1N1CCCCC1)NC1CCCCC1	1.56
O=C1CC(Nc2ccc(N3CCOCC3)cc2)C(=O)N1c1ccccc1F (stereo unspecified)	2.84
Cc1ccc(S(=O)(=O)NC(C)c2ccccc2)cc1-c1nnc2c3ccccc3c(C)nn12 (stereo unspecified)	0.34
SMILES	Dicer processing
CCOC(=O)C(=CNc1ccc(F)c(C#N)c1)C(=O)OCC	3.42*
C=CCn1c(SCC(=O)NC(=O)NC)nnc1-c1ccncc1	-1.87
O=C(O)c1cccc2cccc(C(=O)O)c12	3.94*
COc1cccc(C2Nc3c(C)cc(C)cc3-c3cc(C)nn32)c1OC (stereo unspecified)	4.86*
C/C(=N\Nc1cc(C(F)(F)F)ccn1)c1ccc(Oc2ncc([N+](=O)[O-])s2)cc1	-0.22
COc1ccccc1-c1coc2cc(OC(=O)c3cncc(Br)c3)ccc2c1=O	1.35
Cc1noc(/C=C/c2ccc(N3CCCC3)cc2)c1[N+](=O)[O-]	3.29*
CC(=O)/C(N=Nc1ccc(F)cc1F)=C(\C)O	-0.98
Cc1ccc(N2CC(O)=C(c3nc4ccccc4s3)C2=N)cc1	0.48
COc1ccc(Cl)cc1NC(=O)Nc1sccc1-c1nc2ccccc2s1	5.09*
FC(F)(F)c1ccnc(-n2ccc(-c3cccs3)n2)n1	-0.67
O=C(CSc1nc2ccccc2nc1N1CCCC1)Nc1ccc(Cl)cc1	2.55
CC(=O)Nc1ccc(NS(=O)(=O)c2ccc(C)cc2)cc1[N+](=O)[O-]	-0.02
COc1ccc(-c2cnc3c(-c4ccc(Cl)cc4)c(C)nn3c2N)cc1OC	0.45
COc1cc(C2Nc3ccc4ncccc4c3C3=C2C(=O)CC(c2ccccc2)C3)ccc1OC(C)=O (stereo unspecified)	0.01
CC(C)(C)OC(=O)NC(Cc1ccccc1)C(=O)NCc1ccccc1 (stereo unspecified)	4.56*
CC(C)CCn1c(NCc2ccco2)nc2c1c(=O)[nH]c(=O)n2C	3.59*
COC(=O)C1=C(C)NC2=C(C(=O)c3ccccc32)C1c1ccccc1Cl (stereo unspecified)	-1.01
O=c1c([N+](=O)[O-])c[nH]n(-c2ccccc2)c1=O	4.42*
CC(=O)Nc1sc2c(c(=O)c1O)CCCC2	-0.41
O=C1NC(=S)S/C1=C/c1ccc(Sc2ccc(C(F)(F)F)cn2)c([N+](=O)[O-])c1	3.42*
Clc1nc(NCCN2CCOCC2)nc(NC2CCCCC2)n1	1.69
O=C1C2C3c4ccccc4C(c4ccccc43)C2C(=O)N1c1ccc(Cl)c(Cl)c1 (stereo unspecified)	1.05
O=C(Nc1cc(Cl)ccc1O)C1CC(c2cccc(Br)c2)=NO1 (stereo unspecified)	3*
CC(=O)Nc1ccc2nc(NC(C)=O)sc2c1	3.2*
COc1cc(S(=O)(=O)Nc2cccnc2)ccc1F	0.84
Cc1ccccc1OCC(O)CN1C(=O)NC(C)(C)C1=O (stereo unspecified)	0.51
CCOC(=O)Cc1cnc(NC(=O)CSc2nnc3c(n2)-c2cccc4cccc-3c24)s1	-1.53
